# Assay results taken from PubChem BioAssay AID651598 (Sanford-Burnham Center for Chemical Genomics, 2012).
# Where “and” joins values, the source holds several entries; their conditions need not be identical. Equal entries are not always repeated.
# Biological target: C-X-C chemokine receptor type 6 (Homo sapiens) (UniProt O00574)
# Assay: apelin receptor (APJ) antagonists, SAR follow-up, counter-screen for CXCR6 antagonist project, cell-based, beta-arrestin, DiscoveRx, panel, CHO-K1 (AID 651598)
# Conditions: CHO-K1 PathHunter beta-arrestin luminescence, antagonist mode; run 6, at 80 µM (top of the series)
# Chain of C-X-C chemokine receptor type 6 (Homo sapiens) (O00574 whole entry, looked up): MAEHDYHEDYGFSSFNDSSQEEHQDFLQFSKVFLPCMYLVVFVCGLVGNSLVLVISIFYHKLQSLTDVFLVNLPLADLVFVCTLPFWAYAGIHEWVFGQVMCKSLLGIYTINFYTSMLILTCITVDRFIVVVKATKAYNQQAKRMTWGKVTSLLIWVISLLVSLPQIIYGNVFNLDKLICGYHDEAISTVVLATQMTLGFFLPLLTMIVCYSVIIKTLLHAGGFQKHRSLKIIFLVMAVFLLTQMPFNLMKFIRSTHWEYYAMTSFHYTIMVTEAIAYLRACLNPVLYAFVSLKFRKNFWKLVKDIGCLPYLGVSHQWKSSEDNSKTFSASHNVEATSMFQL
row,Structure (SMILES),inhibition
1,COc1cc(C(=O)NC2CC3CCCC(C2)N3CC(=O)Nc2ccccc2)cc(OC)c1OC (stereo not drawn),85.3% and 54.2% and 27.6%
2,COc1cc(C(=O)NC2CC3CCC(C2)N3CC(=O)Nc2ccccc2)cc(OC)c1OC (stereo not drawn),57.4% and -0.766%
3,COc1cc(C(=O)NC2CCN(CC(=O)Nc3ccccc3)CC2)cc(OC)c1OC,20.7%
